Results published in the supplement of paper PMC10646978.
± gives the standard deviation.

System: RAW-Dual (murine macrophage reporter line)
Assay: NF-kB reporter (SEAP) activity fold change vs agonist alone; higher = enhanced NF-kB activity
Conditions: modulator concentration 10 µM; agonist: MPLA […]
Outline: (§1)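 Overnight stimulation with a PRR agonist followed pre-incubation for 1 hour at 37 °C with compound at 10 μM final. This was done in RAW-Dual murine macrophage reporter cells seeded at 50 000 per well in 384-well plates. NF-κB (SEAP, QUANTI-Blue absorbance at 620 nm) and IRF (Lucia luciferase, QUANTI-Luc luminescence) were read from the supernatant. Each reporter's fold change relative to the mean agonist-only control on the same plate was averaged over replicate plates.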

Structure (SMILES)	NF-kB reporter
CN(C)CCNC(=O)C(=O)NC(c1ccccc1)c1ccccc1	0.95 ± 0.027
Cc1ccsc1C(=CCCN1CCC[C@@H](C(=O)O)C1)c1sccc1C	0.972 ± 0.033
O=C1c2ccccc2C(=O)C1c1ccncc1	0.944 ± 0.029
Oc1c2c(nc3cc(-c4ccc(Cl)cc4)nn13)CCS2	0.973 ± 0.031
CC(C(=O)N1CCN(S(=O)(=O)C2CC2)CC1)n1nc2c(cc1=O)CCC2 (stereo not given)	0.934 ± 0.082
COc1ccc2c(C)nc(Nc3nc(C)cc(-c4ccccc4)n3)nc2c1	1.07 ± 0.1
COC(CNC(=O)c1cccc(Br)c1)c1ccccc1C (stereo not given)	0.873 ± 0.04
COc1ccc(OC)c(C2CC(c3ccc(Cl)cc3)=NN2S(C)(=O)=O)c1 (stereo not given)	1.04 ± 0.12
Cc1nc[nH]c1CN1CCc2c(c3ccccc3n2C)C1=O.Cl	0.903 ± 0.08
CC(=NNC(=O)CSc1nc2ccccc2n1Cc1ccccc1)c1ccc(Cl)cc1	1 ± 0.1
CN1CCN(C2=C(Cl)C(=O)N(c3cccc(Cl)c3)C2=O)CC1	1.01 ± 0.03
CC(=O)C1CCC2C3CC=C4CC(O)CCC4(C)C3CCC12C (stereo not given)	1.13 ± 0.074
CC(C)CNC(=O)C(=O)Nc1ccc(C(C)C)cc1	1.01 ± 0.038
COc1ccc(CCNCC(O)COc2cccc(C)c2)cc1OC.Cl (stereo not given)	1.06 ± 0.099
CCOc1ccc(C=c2sc3nc4ccccc4n3c2=O)cc1Cl	0.979 ± 0.031
O=C(CCCN1CCC(O)(c2ccc(Br)cc2)CC1)c1ccc(F)cc1 [Prestw-509]	1.04 ± 0.13
CC(=O)Nc1ccc(S(=O)(=O)N2CCC(Oc3nc(C)cc(C)n3)C2)cc1 (stereo not given)	0.969 ± 0.033
Cc1cc(C)n(CC2CCN(Cc3ccc(Br)cc3)CC2)n1	0.74 ± 0.049
C#CCCCCCCCCCCCC(=O)CC(O)COC(C)=O (stereo not given)	0.808 ± 0.022
COc1ccc(-n2cnc3cc(NC(C)=O)ccc32)cc1	0.885 ± 0.07

Structure (SMILES)	NF-kB reporter
COC1CC2CCC(C1)N2S(=O)(=O)c1ccc(Br)cc1 (stereo not given)	0.909 ± 0.04
CN(C)C(=O)c1cc2cnc(Nc3ccc(N4CCNCC4)cn3)nc2n1C1CCCC1	0.941 ± 0.071
CCCOc1ccc(-c2ccc(-c3nc(Cc4ccc(OC)c(OC)c4)no3)cc2)cc1	1.04 ± 0.097
CCOC(=O)C1=C(C)NC(=O)N(C(C)=O)C1c1ccc(Br)cc1 (stereo not given)	0.868 ± 0.052
O=C(Nc1ccccn1)c1ccc(OCC2CCCO2)nc1 (stereo not given)	1 ± 0.031
O=c1[nH]nc(Br)c(=O)[nH]1	0.969 ± 0.04
O=C(O)CCCN1CCC(O[C@@H](c2ccc(Cl)cc2)c2ccccn2)CC1.O=S(=O)(O)c1ccccc1	0.988 ± 0.059
COc1cc2c(cc1Cc1cccc(Cl)c1F)c(=O)c(C(=O)O)cn2[C@H](CO)C(C)C	1.25 ± 0.085
CC1CC(=O)C2=C(C1)OC(N)=C(C#N)C2c1cccc2ccccc12 (stereo not given)	1.03 ± 0.11
COc1ccc(Br)c(C(=O)N2CCOCC2CO)c1 (stereo not given)	1.03 ± 0.071
COC(=O)c1ccc(N2C(=O)c3ccc(Oc4cccc([N+](=O)[O-])c4)cc3C2=O)cc1	1.06 ± 0.11
CC(C)NCC(O)COc1ccccc1C(C)(C)C.Cl (stereo not given)	1.15 ± 0.03
COc1ccc([C@H]2CNC(=O)C2)cc1OC1CCCC1	1.9 ± 0.14
Cc1c(C)c2c(c(C)c1O)CCC(C)(CCCC(C)CCCC(C)CCCC(C)C)O2 (stereo not given)	1.06 ± 0.023
Oc1ccc(O)cc1	0.377 ± 0.093
Cc1c(C)n2c3c(=O)n(Cc4ccccc4F)c(=O)n(C)c3nc2n1CCCN1CCOCC1	0.958 ± 0.052
CCOc1ccc(CN(CCc2ccc3c(c2)OCO3)Cc2cccc3ccccc23)cc1	1.07 ± 0.074
Cc1ccc(O)c([C@H](CCN(C(C)C)C(C)C)c2ccccc2)c1.O=C(O)[C@H](O)[C@@H](O)C(=O)O	1.26 ± 0.089
CCOC(=O)N(CC(=O)OC)CP(=O)(O)C(Cc1ccccc1)C(=O)O (stereo not given)	0.969 ± 0.069
COC(=O)CNC(c1ccccc1)c1cc(Br)ccc1NC(=O)c1ccccc1Br (stereo not given)	1.52 ± 0.053

System: RAW-Dual (murine macrophage reporter line)
Assay: IRF reporter (Lucia luciferase) activity fold change vs agonist alone; higher = enhanced IRF activity
Conditions: modulator concentration 10 µM; agonist: 3'3'-cGAMP 10 ug/mL
Outline: as §1

Structure (SMILES)	IRF reporter
CN(C)CCNC(=O)C(=O)NC(c1ccccc1)c1ccccc1	0.998 ± 0.042
Cc1ccsc1C(=CCCN1CCC[C@@H](C(=O)O)C1)c1sccc1C	0.857 ± 0.056
O=C1c2ccccc2C(=O)C1c1ccncc1	0.757 ± 0.046
Oc1c2c(nc3cc(-c4ccc(Cl)cc4)nn13)CCS2	0.976 ± 0.038
CC(C(=O)N1CCN(S(=O)(=O)C2CC2)CC1)n1nc2c(cc1=O)CCC2 (stereo not given)	0.977 ± 0.091
COc1ccc2c(C)nc(Nc3nc(C)cc(-c4ccccc4)n3)nc2c1	0.914 ± 0.043
COC(CNC(=O)c1cccc(Br)c1)c1ccccc1C (stereo not given)	0.832 ± 0.032
COc1ccc(OC)c(C2CC(c3ccc(Cl)cc3)=NN2S(C)(=O)=O)c1 (stereo not given)	0.829 ± 0.068
Cc1nc[nH]c1CN1CCc2c(c3ccccc3n2C)C1=O.Cl	0.903 ± 0.041
CC(=NNC(=O)CSc1nc2ccccc2n1Cc1ccccc1)c1ccc(Cl)cc1	0.979 ± 0.046
CN1CCN(C2=C(Cl)C(=O)N(c3cccc(Cl)c3)C2=O)CC1	0.465 ± 0.022
CC(=O)C1CCC2C3CC=C4CC(O)CCC4(C)C3CCC12C (stereo not given)	0.887 ± 0.03
CC(C)CNC(=O)C(=O)Nc1ccc(C(C)C)cc1	0.989 ± 0.15
COc1ccc(CCNCC(O)COc2cccc(C)c2)cc1OC.Cl (stereo not given)	0.824 ± 0.029
CCOc1ccc(C=c2sc3nc4ccccc4n3c2=O)cc1Cl	1.01 ± 0.036
O=C(CCCN1CCC(O)(c2ccc(Br)cc2)CC1)c1ccc(F)cc1 [Prestw-509]	0.925 ± 0.024
CC(=O)Nc1ccc(S(=O)(=O)N2CCC(Oc3nc(C)cc(C)n3)C2)cc1 (stereo not given)	0.988 ± 0.063
Cc1cc(C)n(CC2CCN(Cc3ccc(Br)cc3)CC2)n1	0.913 ± 0.05
C#CCCCCCCCCCCCC(=O)CC(O)COC(C)=O (stereo not given)	0.176 ± 0.019
COc1ccc(-n2cnc3cc(NC(C)=O)ccc32)cc1	0.861 ± 0.025

Structure (SMILES)	IRF reporter
COC1CC2CCC(C1)N2S(=O)(=O)c1ccc(Br)cc1 (stereo not given)	1.01 ± 0.11
CN(C)C(=O)c1cc2cnc(Nc3ccc(N4CCNCC4)cn3)nc2n1C1CCCC1	0.987 ± 0.046
CCCOc1ccc(-c2ccc(-c3nc(Cc4ccc(OC)c(OC)c4)no3)cc2)cc1	0.978 ± 0.048
CCOC(=O)C1=C(C)NC(=O)N(C(C)=O)C1c1ccc(Br)cc1 (stereo not given)	1.28 ± 0.044
O=C(Nc1ccccn1)c1ccc(OCC2CCCO2)nc1 (stereo not given)	0.936 ± 0.077
O=c1[nH]nc(Br)c(=O)[nH]1	0.993 ± 0.11
O=C(O)CCCN1CCC(O[C@@H](c2ccc(Cl)cc2)c2ccccn2)CC1.O=S(=O)(O)c1ccccc1	0.995 ± 0.046
COc1cc2c(cc1Cc1cccc(Cl)c1F)c(=O)c(C(=O)O)cn2[C@H](CO)C(C)C	0.822 ± 0.026
CC1CC(=O)C2=C(C1)OC(N)=C(C#N)C2c1cccc2ccccc12 (stereo not given)	0.988 ± 0.033
COc1ccc(Br)c(C(=O)N2CCOCC2CO)c1 (stereo not given)	0.997 ± 0.098
COC(=O)c1ccc(N2C(=O)c3ccc(Oc4cccc([N+](=O)[O-])c4)cc3C2=O)cc1	0.994 ± 0.031
CC(C)NCC(O)COc1ccccc1C(C)(C)C.Cl (stereo not given)	0.796 ± 0.029
COc1ccc([C@H]2CNC(=O)C2)cc1OC1CCCC1	0.902 ± 0.039
Cc1c(C)c2c(c(C)c1O)CCC(C)(CCCC(C)CCCC(C)CCCC(C)C)O2 (stereo not given)	0.92 ± 0.057
Oc1ccc(O)cc1	0.459 ± 0.018
Cc1c(C)n2c3c(=O)n(Cc4ccccc4F)c(=O)n(C)c3nc2n1CCCN1CCOCC1	1.11 ± 0.089
CCOc1ccc(CN(CCc2ccc3c(c2)OCO3)Cc2cccc3ccccc23)cc1	0.619 ± 0.061
Cc1ccc(O)c([C@H](CCN(C(C)C)C(C)C)c2ccccc2)c1.O=C(O)[C@H](O)[C@@H](O)C(=O)O	0.656 ± 0.042
CCOC(=O)N(CC(=O)OC)CP(=O)(O)C(Cc1ccccc1)C(=O)O (stereo not given)	1.03 ± 0.045
COC(=O)CNC(c1ccccc1)c1cc(Br)ccc1NC(=O)c1ccccc1Br (stereo not given)	0.632 ± 0.035
